Assay results taken from PubChem BioAssay (NCI).
This is part of a sample that, as a whole, favours compounds with a hit. Of some 83,000 tested, about 20% had one in any assay.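 In brief: 96-well plates, 48 h treatment, single concentration, percent growth endpoint.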 A number with no mark means an inactive call. Active and inactive are the calls of the source. The calls were made as follows: active = growth percent below 10; inactive = the rest.

Key:
Assay in all cases: NCI-60 one-dose screen, 48 h (100 = growth as untreated, 0 = no growth, -100 = all killed)
Details in all cases: 10 µM unless noted
SK-MEL-2 melanoma = test system: SK-MEL-2 melanoma
EKVX NSCLC = test system: EKVX NSCLC
SN12C renal = test system: SN12C renal
UO-31 renal = test system: UO-31 renal
TK-10 renal = test system: TK-10 renal
ACHN renal = test system: ACHN renal
CAKI-1 renal = test system: CAKI-1 renal
A498 renal = test system: A498 renal
CCRF-CEM leukemia = test system: CCRF-CEM leukemia
MOLT-4 leukemia = test system: MOLT-4 leukemia
SR leukemia = test system: SR leukemia
RPMI-8226 leukemia = test system: RPMI-8226 leukemia
OVCAR-8 ovarian = test system: OVCAR-8 ovarian
OVCAR-5 ovarian = test system: OVCAR-5 ovarian
OVCAR-4 ovarian = test system: OVCAR-4 ovarian
SK-OV-3 ovarian = test system: SK-OV-3 ovarian
IGROV1 ovarian = test system: IGROV1 ovarian
OVCAR-3 ovarian = test system: OVCAR-3 ovarian
HS 578T breast = test system: HS 578T breast
NCI/ADR-RES ovarian = test system: NCI/ADR-RES ovarian

| SMILES | growth (SK-MEL-2 melanoma) | growth (EKVX NSCLC) [%] | growth (SN12C renal) [%] | growth (UO-31 renal) | growth (TK-10 renal) | growth (ACHN renal) [%] | growth (CAKI-1 renal) [%] | growth (A498 renal) | growth (CCRF-CEM leukemia) | growth (MOLT-4 leukemia) | growth (SR leukemia) | growth (RPMI-8226 leukemia) | growth (OVCAR-8 ovarian) | growth (OVCAR-5 ovarian) [%] | growth (OVCAR-4 ovarian) | growth (SK-OV-3 ovarian) [%] | growth (IGROV1 ovarian) [%] | growth (OVCAR-3 ovarian) | growth (HS 578T breast) | growth (NCI/ADR-RES ovarian) |
| --- | --- | --- | --- | --- | --- | --- | --- | --- | --- | --- | --- | --- | --- | --- | --- | --- | --- | --- | --- | --- |
| COc1cc(C2NN=C3c4ccccc4CCC32)cc(OC)c1OC (stereo not given) | 76.9% | 72.6 | 77.7 | 41.4% | 94.1% | 80.3 | 65 | 89.6% | 1.98% (active) | 60.5% | 61.1% | 5.35% (active) | 70.3% | 95.8 | 71.1% | 69 | 26.1 | 71.2% | 71.4% | 79.4% |
| O=c1[nH]c(NCc2ccccc2)nc2nc(Nc3ccc(NC(=S)Nc4ccccc4)cc3)nc(-c3ccc(O)cc3O)c12 | 97.5% | 63.2 | 97.4 | 78.5% | 134% | 103 | 77.3 | 101% | 86.4% | 77.4% | 67.5% | 90.8% | 87.4% | 111 | 114% | 97.9 | 70.3 | 111% | 88.1% | 106% |
| S=c1[nH]nc(-c2cc3ccc2CCc2ccc(cc2)CC3)n1C1CC1 | 110% | 88.9 | 94.8 | 88.8% | 143% | 102 | 98.6 | 97.8% | 104% | 105% | 109% | 106% | 107% | 99.1 | 89.4% | 113 | 101 | 108% | 101% | 103% |
| Cc1ccc2nc(Cl)cc(=O)n2c1 | 107% | 114 | 101 | 84.3% | 109% | 99.1 | 111 | 107% | 94.4% | 106% | 97.8% | 96.1% | 117% | 94 | 117% | 102 | 123 | 135% | 93.7% | 117% |
| COc1cc(-c2ncn(/C=C\C(=O)OC(C)C)n2)cc(C(F)(F)F)c1 | -10% (active) | 43.6 | 12.9 | 3.53% (active) | -8.8% (active) | 11.5 | 14.3 | -53.8% (active) | 11.5% | 2.48% (active) | 2.46% (active) | 67.5% | 9.36% (active) | 18.4 | 0.627% (active) | 28.1 | 14.3 | -42.1% (active) | -7.75% (active) | 2.76% (active) |
| CC(C)(C)n1cc(-c2ccnc(NCCCNS(=O)(=O)c3ccc(C(F)(F)F)cc3)c2)c(-c2cccc(O)c2)n1 | 0.948% (active) | 36.3 | 40.3 | 40.7% | 92.2% | 25.3 | 37.8 | 60.1% | 21.4% | 2.23% (active) | -7.63% (active) | -9.47% (active) | 28% | 36.1 | 41.7% | 70.1 | 31.3 | 42.5% | 23.5% | 34.6% |
| Cc1cc(N/N=C/c2nc(-c3ccc(Br)cc3)oc2C)c2cc(Br)ccc2n1 | 99% | 90.9 | 26.8 | 58.7% | 82% | 64.9 | 88.3 | 85.7% | -4.62% (active) | 7.29% (active) | 2.16% (active) | -9.38% (active) | 12% | 95.6 | -83.5% (active) | 105 | 78.8 | -13.4% (active) | 85.5% | 35% |
| NC1=C(/C(N)=N/O)C(c2ccccc2)c2ccc3ccccc3c2O1 (stereo not given) | 44.7% | 29.1 | 24.2 | 38.6% | 74.4% | 28.2 | 26 | -8.95% (active) | 14.4% | 27.2% | 34.9% | 19.1% | 17.2% | 29.6 | 47.5% | 55.2 | 29 | -3.21% (active) | 13.4% | -1.33% (active) |
| O=[N+]([O-])c1ccc(OCCCOc2ccccc2)cc1 | 102% | 96.8 | 104 | 87.2% | 97.5% | 106 | 93.9 | 102% | 105% | 94.6% | 92.3% | 97.7% | 105% | 107 | 100% | 105 | 94.5 | 99.3% | 108% | 99.8% |
| O=c1ccn(-c2ncnc3nc[nH]c23)cc1 | 90.9% | 91.4 | 90.3 | 67% | 86.4% | 99.3 | 74.6 | 87.6% | 89.7% | 96% | 86.2% | 76.4% | 101% | 93.8 | 93.3% | 84.8 | 88 | 88.3% | 81.7% | 97.6% |
| S=c1[nH]nc(-c2cc3ccc2CCc2ccc(cc2)CC3)n1-c1ccccc1 | 105% | 93.4 | 91.4 | 92.9% | -61.5% (active) | 100 | 87.2 | 90.2% | 95.8% | 92.7% | 96.6% | 94.5% | 102% | 103 | 83.1% | 111 | 100 | 104% | 116% | 99.8% |
| CC(=O)c1cc2c(N)c(C(=O)Nc3cccc4c3OCCO4)sc2nc1C | 67.1% | 102 | 103 | 90.2% | 104% | 104 | 71.7 | 8.65% (active) | 96.7% | 97.4% | 80.8% | 99.7% | 106% | 100 | 110% | 35.8 | 101 | 105% | 96.3% | 96.8% |
| CC(NNC(C)c1ccccc1)c1ccccc1 (stereo not given) | 110% | 97.2 | 116 | 93.1% | 105% | 108 | 89 | 97.9% | 118% | 113% | 91.9% | 97.8% | 115% | 107 | 112% | 110 | 117 | 118% | 128% | 105% |
| C=C[C@@H]1C[C@@H]2Cc3c(C)cc(C)cc3N1O2 | 110% | 81.6 | 101 | 101% | 92.7% | 101 | 92.3 | 95.1% | -61.1% (active) | -50.7% (active) | 6.7% (active) | 74.7% | 98% | 86.5 | 83.6% | 105 | 106 | 103% | 92.1% | 102% |
| CCO/C=N/C1=C(C#N)C(c2ccc(Cl)cc2)c2c(c3ccc(C)cc3[nH]c2=O)O1 (stereo not given) | 101% | 69.5 | 85.5 | 49.6% | 116% | 78.5 | 49.7 | 66.1% | 87.3% | 95.6% | 86.7% | 30.2% | 89.7% | 83.1 | 85% | 85.7 | 68.4 | 103% | 48.8% | 96.1% |
